KDM5B inhibitor: inhibitors of human KDM5B histone demethylase; Q9UGL1; KDM5B demethylase, FDH-coupled NADH fluorescence (FDH is formaldehyde dehydrogenase); Potency, µM (top dose mostly 57.7 µM), usual class: inhibitors; hit rate 2.6% among 220,000; active = well fitted inhibition curve with a large enough effect; note: 0% is about no effect; nearly all actives have a fitted effect of over 70% in size
Target sequence (Q9UGL1 whole entry, looked up): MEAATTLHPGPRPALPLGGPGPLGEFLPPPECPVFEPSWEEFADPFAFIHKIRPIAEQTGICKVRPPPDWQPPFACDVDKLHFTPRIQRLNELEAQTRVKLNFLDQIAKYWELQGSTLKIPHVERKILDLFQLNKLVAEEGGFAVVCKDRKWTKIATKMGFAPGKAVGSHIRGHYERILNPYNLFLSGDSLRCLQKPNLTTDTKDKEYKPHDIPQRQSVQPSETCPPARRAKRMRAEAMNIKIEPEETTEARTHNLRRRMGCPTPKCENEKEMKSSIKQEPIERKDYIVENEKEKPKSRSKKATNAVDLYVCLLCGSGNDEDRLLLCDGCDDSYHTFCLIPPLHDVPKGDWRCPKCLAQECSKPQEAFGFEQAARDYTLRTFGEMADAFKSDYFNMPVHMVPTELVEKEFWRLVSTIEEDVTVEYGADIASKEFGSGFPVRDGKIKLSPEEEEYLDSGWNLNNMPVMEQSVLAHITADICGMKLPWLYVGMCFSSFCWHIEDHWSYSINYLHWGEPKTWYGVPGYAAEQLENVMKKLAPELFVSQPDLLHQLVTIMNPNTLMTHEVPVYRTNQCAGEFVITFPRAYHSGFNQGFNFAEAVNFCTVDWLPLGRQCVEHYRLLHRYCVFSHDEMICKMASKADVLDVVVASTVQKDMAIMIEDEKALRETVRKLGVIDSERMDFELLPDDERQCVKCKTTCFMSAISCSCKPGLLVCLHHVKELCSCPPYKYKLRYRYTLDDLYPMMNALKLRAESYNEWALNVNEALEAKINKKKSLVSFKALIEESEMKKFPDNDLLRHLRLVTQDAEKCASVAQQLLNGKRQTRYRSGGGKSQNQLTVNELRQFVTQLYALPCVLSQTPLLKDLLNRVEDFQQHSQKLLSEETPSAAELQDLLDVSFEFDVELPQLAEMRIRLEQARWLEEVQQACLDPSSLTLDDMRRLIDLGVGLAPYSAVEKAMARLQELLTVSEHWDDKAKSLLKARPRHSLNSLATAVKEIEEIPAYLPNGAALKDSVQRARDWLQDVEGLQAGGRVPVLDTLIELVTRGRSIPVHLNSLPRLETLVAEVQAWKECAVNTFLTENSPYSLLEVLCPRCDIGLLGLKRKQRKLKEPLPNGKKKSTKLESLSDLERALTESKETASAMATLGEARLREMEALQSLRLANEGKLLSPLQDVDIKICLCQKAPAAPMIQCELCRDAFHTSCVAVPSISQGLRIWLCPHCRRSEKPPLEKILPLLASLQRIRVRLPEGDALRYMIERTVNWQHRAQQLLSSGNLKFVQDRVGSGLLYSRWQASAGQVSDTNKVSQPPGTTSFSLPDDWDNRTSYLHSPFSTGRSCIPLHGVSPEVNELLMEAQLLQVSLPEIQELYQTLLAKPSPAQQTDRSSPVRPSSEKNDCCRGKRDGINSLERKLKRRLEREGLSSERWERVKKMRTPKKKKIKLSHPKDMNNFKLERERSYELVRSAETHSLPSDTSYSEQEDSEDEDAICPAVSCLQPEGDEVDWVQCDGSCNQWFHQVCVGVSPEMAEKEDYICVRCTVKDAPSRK
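Coupled FDH/NAD⁺ fluorescence readout. KDM5BΔAP 200 nM final; compound titration, 10 min RT preincubation; substrate mix 12.5 µM H3K4me3, 25 µM 2-OG, 50 µM Fe(II), 100 µM ascorbate, 0.25 mM NAD⁺, 0.25 U/mL FDH; ΔRFU over 30 min.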
Starred values were filed as active, the others as inactive; i = inactive. The entries come from a sample that favours hits as a whole. Potency is the fitted concentration of half-maximal effect.

SMILES	KDM5B inhibitor
O=C(CCc1ncc(-c2ccccc2F)o1)NCc1ccccc1	i
CC(C)NC(=O)c1cc(-c2ccc(Br)cc2)nc2ccccc12	i
COc1cc(/C=C/C(=O)c2cc3ccccc3oc2=O)cc(OC)c1OC	i
Cc1csc(NC(=O)c2[nH]c3c(c2C)C(=O)CC(C)(C)C3)n1	i
COc1ccc(-n2c(SCC(=O)N3CCc4ccccc43)nc3c(c2=O)SCC3)cc1	i
COc1cccc(NC(=O)Nc2cccc(-c3ccc(N4CCOCC4)nn3)c2)c1	i
CC(C)CN1C(=O)COC[C@@H]1[C@H](O)c1ccc(NC(=O)C2CCCCC2)cc1	i
COCC(=O)NCc1nc(-c2cccc(F)c2)c(-c2ccccn2)[nH]1	i
Cc1ccc(C(=O)COC(=O)CCc2c[nH]c3ccccc23)c(C)c1	i
CCOc1ccccc1CNC(=O)c1c(C)noc1-c1ccc2c(c1)OCO2	28.2µM*
CCCC(C)N1CC2(CCN(C(=O)c3cnn4ccccc34)CC2)OC1=O (stereo not drawn)	28.2µM*
O=C(Cc1c[nH]c2ncc(-c3cccnc3)cc12)NC1CCOCC1	i
O=C(CCCc1ccccc1)NCC(=O)N1CCN(c2ccccn2)CC1	28.2µM*
COc1nccnc1NC1CCN(C(=O)Cc2ccsc2)CC1	31.6µM*
COC(=O)c1ccc2c(=O)[nH]c(CSc3nnc(-c4cccc(C)c4)n3Cc3ccco3)nc2c1	i
O=C(NC1COC1)c1ccc2c(c1)C1(CCN(CC3CC3)C1)CN2Cc1ccccc1 (stereo not drawn)	35.5µM*
O=C1NCC2(CCN(Cc3ccsc3)CC2)Oc2ccccc21	i
CC(CCc1ccccc1)NC(=O)CCn1ccn2nc3c(c2c1=O)CCCC3 (stereo not drawn)	i
CC(NC(=O)CCc1ncc(-c2ccc(Cl)cc2)o1)c1ccc2c(c1)NC(=O)CO2 (stereo not drawn)	i
COc1ccc(CNC(=O)CC(C)CC(=O)O)cc1 (stereo not drawn)	i
Cc1cc(C)cc(-c2nc(C3CC(=O)N(c4ccc(Cl)cc4)C3)no2)c1 (stereo not drawn)	i
CCOc1ccccc1Nc1nc(-c2cc3cccc(OC)c3oc2=O)cs1	i
Cc1cccnc1NC(=O)c1cnc2ccccc2n1	i
O=C(NCc1ccc(Cl)nc1)c1cn2c(n1)CN(C(=O)c1ccccc1F)CC2	i
CSCCNC(=O)c1cc(Br)cn2ccnc12	35.5µM*
SMILES	KDM5B inhibitor
C=C(C)C1CCC2(COC(=O)CCC(=O)O)CC[C@]3(C)C(CCC4[C@@]5(C)CCC(OC(=O)CCC(=O)O)C(C)(C)C5CC[C@]43C)C12 (stereo partly drawn)	i
COc1cc(NC(=O)c2ccc(N3C(=O)C(C)CS3(=O)=O)cc2)cc(OC)c1OC (stereo not drawn)	i
Cc1nc(N2CCCCC2)cc(N2CCN(C(=O)c3ccccc3C(F)(F)F)CC2)n1	i
Cc1ccsc1C(=O)N1CCCn2cc(-c3cccc(C#N)c3)nc21	14.1µM*
Cc1ccc(S(=O)(=O)c2cn(CC(=O)Nc3ccc(C)c(F)c3)c3nc(C)ccc3c2=O)c(C)c1	i
CCN1C(=O)CCc2cc(NS(=O)(=O)c3c(C)cc(C)cc3C)ccc21	i
CC1(COc2cccnc2)COc2ccc(C(=O)N3CCOCC3)cc2N1 (stereo not drawn)	i
COc1ccccc1NC1(c2nnnn2-c2c(C)cccc2C)CCCC1	i
O=C(NCCc1ccc(F)cc1)c1cc2cc(F)ccc2[nH]1	i
Cc1ccc(NC(=O)CSc2nc(-c3ccco3)ccc2C#N)cc1Cl	i
CCCCn1nc(C(=O)Nc2ccc(Br)cc2)c2ccccc2c1=O	i
O=C(c1ccccc1)N1CCC2(C1)C(=NC1CCCCC1)NC(=O)N2c1cccnc1 (stereo not drawn)	i
CN(c1cc(=O)c2ccnc(-c3ccc([S+](C)(=O)[O-])cc3)c2o1)C1CCOCC1	35.5µM*
CC(C)CCNC(=O)CSc1nc2cc([N+](=O)[O-])ccc2o1	i
O=C(Cn1ccn2nc(-c3ccccc3)c(CO)c2c1=O)Nc1ccccc1C(F)(F)F	20µM*
O=C(CC(F)(F)F)N(Cc1ccncc1)C1CC1	i
Cc1nn(C)cc1NC(=O)c1c(Br)cnn1C	i
Cc1cc(Cl)ccc1NC(=O)c1cc2ccccn2n1	i
Cc1cccc(S(=O)(=O)N2CCN(c3ccc(N4CCCCC4)nn3)CC2)c1	i
CC(C)c1cccc(C(C)C)c1NC(=O)COC(=O)Cc1n[nH]c(=O)c2ccccc12	i
CCc1cccc(NC(=O)C2CCN(C(=O)c3nnn4c3COC(c3ccc(C)cc3)C4)CC2)c1 (stereo not drawn)	i
Cc1ccc(Nc2c3c(nc4nc(-c5cccs5)nn24)CCCC3)cc1F	i
COc1ccc(-c2cc(C(=O)NC3CC3)c3c(C4CCCNC4)noc3n2)cc1 (stereo not drawn)	79.4µM*
O=C(N[C@@H]1CN(Cc2ccccc2)C[C@H]1CO)c1ccnnc1	i
Cc1ccc(C(=O)N2CCN(Cc3ccc(Cl)cc3)CC2)cc1C	i
SMILES	KDM5B inhibitor
CCc1ccc(-c2ccc3nnc(SCC(=O)Nc4cccc(C(C)=O)c4)n3n2)cc1	i
Cc1ccc2oc(/N=C(\N)NC(=O)c3ccccc3)nc2c1	i
Cc1oc2ccn(Cc3ccc(F)cc3)c(=O)c2c1C(=O)N1CCN(c2ccccn2)CC1	22.4µM*
O=C(c1cccs1)N1CCN(Cc2ccc(=O)n(CC3CC3)c2)CC1	i
CCCC(=O)Nc1oc2c(C)cccc2c(=O)c1-c1ccc(OC)cc1	i
CSc1nc2c(c(=O)n(Cc3ccccc3)c(=O)n2C)n1Cc1ccccc1	i
CN(C)CCNC(=O)c1cc(-c2ccccn2)nc2ccccc12	i
Cc1noc2ccc(-c3cccnc3)nc12	i
Cc1ccc(C(=O)NCc2nnc3cc(-c4nc(C)no4)ccn23)cc1	11.2µM*
COc1ccc(-c2ccc3nnc(CNC(=O)c4ccc(OC)nc4OC)n3n2)cc1	31.6µM*
COc1ccc(C(=O)/C=C/c2ccc(F)cc2)c(OC(=O)c2ccccc2C)c1	i
Cc1ccc(NC(=O)c2cc(-c3ccncc3)nc3ccccc23)c(C)c1	i
CS(=O)(=O)c1ccc(CN2CCC(O)(Cn3ccnc3)CC2)cc1	i
COCCn1ccc2c(OCC(=O)Nc3cccc(C)c3C)cccc2c1=O	i
C=CCNC(=O)c1ccn2cncc2c1	i
O=C(/C=C/Nc1ccc(Cl)c(C(F)(F)F)c1)c1ccc(Br)cc1	i
Cc1noc(C)c1C(=O)N[C@@H]1CN(c2ncccn2)C[C@H]1CN(C)C	31.6µM*
CN1N=C(C(=O)N2CCc3c(nc(-c4ccncc4)[nH]c3=O)C2)CCC1=O	i
O=C(N[C@H](Cc1ccncc1)C1CC(O)C1)c1cccn2cnnc12 (stereo partly drawn)	22.4µM*
C#CC(C)(CC)NC(=O)/C(=C/c1ccccc1)NC(=O)c1ccccc1 (stereo not drawn)	i
COc1cccc(/C=C/C(=O)Nc2cccc(CO)c2)c1	i
COc1ccc(-c2noc(CC3CCN(C(=O)Cc4ccsc4)CC3)n2)cc1	i
CCOc1ccccc1CN1CCNC(=O)C1CC(=O)N(C)Cc1nonc1C (stereo not drawn)	i
Cc1cn2nc(C(=O)NCc3ccc(F)cc3F)cc2c(N2CCCC2)n1	i
